Compound activity deposited in PubChem by several laboratories.
DSG3 Ab inh = blocks pemphigus antibody binding to human desmoglein-3. P32926. DSG3-coupled beads, scFv-anti-DSG3-GFP binding, flow cytometry; stronger effect = lower value. binding (percent of control), % at 10 µM. hit rate 0.48% among 310,000;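 active = binding more than 3 SD below its plate's average and above zero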
JMJD2C inh = blocks human GASC-1 demethylase activity; Q9H3R0; GST-JMJD2C(1-420) H3K9me3 demethylation, DELFIA europium; inhibition, % at 2.35 µM; hit rate 0.069% among 330,000; AID 2099;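 active = more than half of a compound's replicate wells show inhibition beyond 50%, single wells judged on their own value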;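 note: signal counts dimethyl H3K9 product captured on neutravidin plate; 0% = median of DMSO wells and 100% = 0.3 times that DMSO median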
GRK2 aptamer HTS = inhibitors of human GRK2 displacing RNA aptamer | P25098 | bead flow cytometry, FAM-aptamer displacement from GRK2 | inhibition of aptamer binding, % at 10 µM | hit rate 0.59% among 330,000;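 active = inhibition of aptamer binding above 40%, roughly 3 SD of noise, on plates passing a quality check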;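 note: median bead fluorescence of bound FAM aptamer so fluorescent compounds give negative values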
Target sequence (P25098 whole entry, looked up): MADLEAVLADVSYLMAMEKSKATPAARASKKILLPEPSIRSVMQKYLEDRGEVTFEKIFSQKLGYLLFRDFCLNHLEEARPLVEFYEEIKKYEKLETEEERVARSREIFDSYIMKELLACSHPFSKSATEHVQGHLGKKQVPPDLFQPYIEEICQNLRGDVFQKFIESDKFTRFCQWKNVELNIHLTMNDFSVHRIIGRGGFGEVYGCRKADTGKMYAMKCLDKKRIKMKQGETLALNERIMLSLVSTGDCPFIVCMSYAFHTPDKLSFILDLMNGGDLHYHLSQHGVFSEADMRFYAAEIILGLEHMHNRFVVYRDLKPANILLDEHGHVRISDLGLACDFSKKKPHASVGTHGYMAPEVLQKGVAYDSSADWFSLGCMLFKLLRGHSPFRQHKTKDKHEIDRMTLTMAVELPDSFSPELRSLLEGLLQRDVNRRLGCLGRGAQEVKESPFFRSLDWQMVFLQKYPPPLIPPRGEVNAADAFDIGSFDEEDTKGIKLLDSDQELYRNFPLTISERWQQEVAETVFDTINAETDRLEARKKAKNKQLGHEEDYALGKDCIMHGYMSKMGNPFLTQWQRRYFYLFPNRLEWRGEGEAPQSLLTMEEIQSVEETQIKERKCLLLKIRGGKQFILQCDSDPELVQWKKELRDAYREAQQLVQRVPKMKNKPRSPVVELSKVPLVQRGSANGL
VLA-4 inh = inhibition in a human VLA-4 binding assay | VLA-4 expressing cells, ligand binding flow cytometry | inhibition, % (about 7 µM as worked out from the volumes in the protocol) | hit rate 0.2% among 330,000 | AID 2557 | P13612; in the data active = inhibition above about 50%
PREPL inhibitor = human PREPL enzyme inhibition. hit rate 0.68% among 320,000. recombinant PREPL, fluorescence polarization activity-based probe. AID 2751. Q4J6C6. inhibition, % at 5.96 µM; in the data active = inhibition above about 43%;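 note: 0% = enzyme with DMSO and 100% = wells lacking enzyme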
VLA-4 allo CP = confirmation of allosteric modulators of human VLA-4 integrin; shares compounds with VLA-4 inh; U937 cells, HUTS-21 LIBS mAb binding, flow cytometry; LDV ligand present at threefold Kd; inhibition, % at 6.7 µM; hit rate 2% among 1,300; in the data active = inhibition above about 40%;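 note: 0% = ligand without compound and 100% = no ligand background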
Starred values were filed as active, the others as inactive; i = inactive; . = no result shown; ! = a repeat was not active. In the library only some 1.6% were active in any assay of this set; here they are far more common.

SMILES	DSG3 Ab inh	JMJD2C inh	GRK2 aptamer HTS	VLA-4 inh	PREPL inhibitor	VLA-4 allo CP
Cn1c(NC(=S)Nc2ccccc2)nc2ccccc21	.	6	2	44	-3	-15
Cn1c2ccccc2c2ncn(Cc3ccco3)c(=O)c21	107	1	2	55*	-18	0
COc1cc(C2Nc3ccc4ccccc4c3C3=C2C(=O)CC(C)(C)C3)ccc1OCC(=O)O (stereo not drawn)	115	0	0	7	2	.
O=C1c2ccccc2C(=O)N1Cc1ccc2c(c1)OCO2	101	-17	3	9	3	.
Cc1cc(C)n(CCCN2CCC(C(=O)Nc3cccc(-c4cccc(F)c4)c3)CC2)n1	113	3	0	2	-37	.
NC(=O)c1ccccc1OCC(=O)Nc1cccnc1Cl	.	6	0	-1	11	.
O=C(CCCN1C(=O)S/C(=C/C=C/c2ccccc2)C1=O)Nc1ccc(C(=O)O)cc1	108	4	3	0	-38	.
CC(=O)Nc1ccc(N2C(=O)CC(N3CC(C)OC(C)C3)C2=O)cc1 (stereo not drawn)	101	0	0	5	7	9
CCOc1ccc(NC(=O)CN(c2cc(C)cc(C)c2)S(=O)(=O)c2c(C)noc2C)cc1	108	12	2	53*	6	7
Cc1ccc(S(=O)(=O)N(C)C)cc1NC(=O)C1CCCCN1S(=O)(=O)c1ccccc1 (stereo not drawn)	113	2	0	-5	-2	.
O=C(Nc1cccc(Cl)c1)OCc1cnc(Cl)s1	112	9	0	2	-8	13
CC1C(=O)N(Cc2ccc(F)cc2)c2ccccc2N1C(=O)c1c(F)cccc1F (stereo not drawn)	97	-32	0	-7	-2	.
COc1ccc(-c2cc(C(=O)O)c3c(C)nn(-c4ccccn4)c3n2)cc1	.	-3	0	5	-1	.
Cc1c(O)ccc(NS(=O)(=O)c2ccccc2)c1C	103	15	1	15	-6	-2
COc1ccc(S(=O)(=O)Nc2cc(C)on2)cc1	114	-37	0	0	-5	.
CC1(C(=O)NNC(=O)c2ccc([N+](=O)[O-])cc2)CC1(Br)Br (stereo not drawn)	.	3	0	8	17	.
CCC(=O)c1cn(CC(=O)Nc2cccc(C)c2C)c2ccccc12	95	-7	0	23	13	3
O=[N+]([O-])c1ccc(N2CCCCC2)cn1	83	-2	2	5	-1	.
COc1ccc(CNC(=O)CNS(=O)(=O)c2cccc(C#N)c2)cc1OC	108	-1	4	-8	.	3
COC(=O)c1cc(-c2ccc(C)o2)nc2ccccc12	.	2	7	41	2	-27
CCN(Cc1nc2cc(Cl)ccc2c(=O)[nH]1)C(=O)CN1C(=O)NC2(CCCCC2C)C1=O (stereo not drawn)	105	.	.	.	.	.
CCOC(=O)c1c(NC(=O)C2CCCCC2C(=O)O)sc2c1CCCCC2 (stereo not drawn)	110	12	0	9	-6	.
CCCCC1=CC2=C(c3ccco3)C(=O)C(C)(OC(=O)c3ccc(OC)cc3)C(=O)C2=CN1CCCN(CC)CC (stereo not drawn)	104	-4	1	-10	12	.
CN(C)c1nc(N)ncc1-c1ccc(Oc2ccccc2)cc1	79*	10	0	8	7	.
CCCc1nc2ccccc2c(=O)n1/N=C/c1ccccc1O	100	9	0	91*	-7	0
SMILES	DSG3 Ab inh	JMJD2C inh	GRK2 aptamer HTS	VLA-4 inh	PREPL inhibitor	VLA-4 allo CP
CCCOc1ccc(C(=O)NC(=S)N2CCN(c3cc4c(cc3F)c(=O)c(C(=O)O)cn4CC)CC2)cc1	94	9	0	1	4	.
COc1ccc(C(=O)C2CCCN(Cc3c[nH]c4ccccc34)C2)c(OC)c1 (stereo not drawn)	108	-6	40	55*	-30	2
Cc1ccc2c(C)c(C(=O)Nc3c(C)n(C)n(-c4ccccc4)c3=O)oc2c1	109	-1	2	9	2	-10
CCOc1ccc(N(CC(=O)Nc2ccc(C)c(C)c2)S(=O)(=O)c2c(C)[nH]c(=O)[nH]c2=O)cc1	89	17	1	-1	20	-8
Cc1ccccc1CCNC(=O)c1ccc(Cl)c(S(=O)(=O)N2CC(C)OC(C)C2)c1 (stereo not drawn)	99	1	0	-33	24	.
CCn1cc(C(=O)OCc2cccc(Br)c2)c(=O)c2ccc(C)nc21	100	2	1	54*	18	0
C/C(=N\NC(=O)c1cccc(F)c1)c1ccc(NC(=O)Cc2ccccc2)cc1	107	-24	0	2	.	.
COc1ccccc1-n1nnnc1SCC(=O)Nc1ccc(C)c(N)c1	91	8	10	54*	-3	3
NC(=O)NS(=O)(=O)Oc1ccccc1	101	i	4	50*	-9	-15
O=C(Nc1ccc(OC(F)F)cc1)c1cc(S(=O)(=O)N2CCCCC2)ccc1N1CCOCC1	103	.	4	18	5	9
O=C(Oc1ccc(F)cc1C(=O)/C=C/c1cccs1)c1cccc([N+](=O)[O-])c1	106	-14	5	50*	-17	41*
C#CCOCCOCCOCCNc1nc(N2CCN(C(=O)CCCCCCCCCCNC(=O)[C@@H](CCSC)n3cc(CCO)nn3)CC2)nc(N2CCN(C(=O)CCCCCCCCCCNC(=O)[C@H]([C@@H](C)CC)n3cc(CCCCN=C(N)N)nn3)CC2)n1	157	.	0	15	40	.
C#CCOCCOCCOCCNc1nc(N2CCN(C(=O)CCCCCCCCCCNC(=O)[C@H](CCCCN)n3cc(CCCC(=O)O)nn3)CC2)nc(N2CCN(C(=O)CCCCCCCCCCNC(=O)[C@H](CCCCN)n3cc(CCCC(=O)O)nn3)CC2)n1	98	-5	0	-3	12	.
O=C(c1cccc(S(=O)(=O)N2CCc3ccccc3C2)c1)N1CCN(c2ccccc2)CC1	100	1	0	3	1	.
O=C(NCCc1ccc(Cl)cc1)c1ccc2nc(N3CCOCC3)sc2c1	98	-10	0	43	24	13
CCN1CCC(Nc2ccnc3cc(Cl)ccc23)CC1	102	-6	0	48	5	-5
Cc1ccn(CCC(=O)Nc2ccc3c(c2)OCO3)n1	103	-3	6	22	2	.
CCOc1ccc(C=O)cc1CN1CCCCC1	105	0	0	-8	11	.
CCOC(=O)Cn1nnnc1CN(Cc1ccccc1)Cc1cc2cc(CC)ccc2[nH]c1=O	106	-4	1	71*	-5	-11
COc1ccc(C2CC3(CC(C)(C)NC(SC)=N3)Oc3cc(O)cc(C)c32)cc1 (stereo not drawn)	107	-10	0	41	4	-8
CCN(CC)CCNC(=O)Cn1cnc2sc(C)c(S(=O)(=O)N3CC(C)CC(C)C3)c2c1=O (stereo not drawn)	105	-2	0	-54	4	.
